This experiment concerns Aedes aegypti neuropeptide Y-like receptor 7 (NPYLR7). Put plainly: agonists of mosquito NPYLR7 receptor, primary screen, cell-based, Aedes aegypti, calcium fluorescence, mosquito biting behavior (AID 1259423).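 Further: 0% = vehicle and 100% = reference agonist at the receptor.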 Conditions: HEK293T NPYLR7/Galpha15, GCaMP6s calcium fluorescence, at 10 µM, stronger effect = higher value.
Setting [1] is: measured here: Max-Min RFU normalised activation.

Values joined by “and” are separate entries in the source; they are usually repeats but may differ in a detail not shown here. Equal values may be shown once. In all, about 270,000 compounds went through this assay and about 410 (0.15%) were called active. No stated cut-off is given here; in the data, active means activation above about 40%; inactive means the rest, inconclusive results apart. The full list was thinned out, with actives kept by preference. More than one record can exist for a structure, and the calls need not agree.

Among the data in PubChem BioAssay AID1259423 (Fisher Drug Discovery Resource Center, 2018) are activation values, retold here.

As for `CCOc1ccc(NC(=O)CSc2nc3c(c(=O)n2CCOC)SC(C)C3)cc1` (configuration not stated), the activation is 3.32% (inactive). For the same molecule, the activation under setting [1] is 0.972%.

`Oc1ccc(-c2onc3ccc(Cl)cc23)cc1`: the activation was 112% (active). Also, the activation under setting [1] was 227%.

On to `Brc1ccc(Oc2nc(N3CCCC3)nc(N3CCCC3)n2)cc1`, for which the activation is -2.87% (inactive). In addition, the activation under setting [1] worked out at -5.23%.

On to `COc1ccc(C=CC(=O)c2ccc(I)cc2)cc1OC`, for which the activation was 1.5% (inactive). Under setting [1], the activation is 6.21%.

As for `CC(Oc1ccccc1)C(=O)N[C@@H]1C(=O)N2[C@@H]1SC(C)(C)[C@@H]2C(=O)O` (some centres not stated), the activation is -1.06% (inactive) and 61.5% (active). The activation under setting [1] is -1.47% and 49.3%.

Take `CC(C)N(CC1CCC(=O)N1)C(=O)c1cc(Cl)c[nH]c1=O` (configuration not stated): the activation is -1.21% (inactive). The activation under setting [1] is -6.03%.

Consider `CC1Cc2c(NC(=O)CSCc3ccccc3)nn(C)c2NC1=O` (configuration not stated), for which the activation is 3.06% (inactive). Also, under setting [1], the activation turned out to be -2.58%.

`CCC(C)(NC(=O)C1Cc2ccccc2O1)c1nccs1` (configuration not stated): the activation was -1.24% (inactive). For the same molecule, under setting [1], the activation was -2.94%.

`COc1ccc(-n2nnc3c(N4CCN(C(=O)c5ccc(Br)o5)CC4)ncnc32)cc1`: the activation is -8.62% (inactive). Further, the activation under setting [1] was -14.8%.

`c1ccc(Nc2nc(-c3ccco3)nc3ccccc23)cc1`: the activation was -1.91% (inactive). The activation under setting [1] turned out to be 4.58%.

In the case of `Fc1ccc(N2CCC(N3CCCC(Nc4ccccc4)C3)CC2)cc1` (configuration not stated), the activation was -4.09% (inactive) and -0.074% (inactive). The activation under setting [1] was -9.41% and 0.61%.

On to `N#CC1C(=N)SC(=N)C(C#N)C1c1cccc(O)c1` (configuration not stated), for which the activation is 51% (active). Under setting [1], the activation was 53%.

In the case of `CC(=O)N[C@H]1C[C@@H](c2c(C)nc3sccn23)O[C@@H](C2CCCCC2)C1`, the activation was 19.4% (inactive). Moreover, the activation under setting [1] amounted to 3.2%.

For `O=[N+]([O-])c1c(Nc2ccccc2)[nH]c2ccccc12`, the activation was 15.3% (inactive). Moreover, under setting [1], the activation came out at 12.9%.

On to `CC1=C(C(=O)Nc2ccccc2)C(c2ccc3c(c2)OCO3)NC(=S)N1` (configuration not stated), for which the activation was 4.23% (inactive). Moreover, the activation under setting [1] is 8.09%.

Regarding `O=C(O)CCC(=O)Nc1nc2c(s1)CCCC2`, the activation was 1.28% (inactive). Under setting [1], the activation is -0.361%.

For the molecule `CN(C)CC1(O)CCCN(C(=O)c2ccc(N3CCCC3=O)cc2)C1` (configuration not stated), the activation is -3.42% (inactive). Under setting [1], the activation was -7.14%.

For the molecule `Nc1[nH]n(-c2c(Cl)cc(Cl)cc2Cl)c(=O)c1N=Nc1cccc(C(F)(F)F)c1`, the activation is -0.505% (inactive). The activation under setting [1] was -6.22%.

Regarding `CC1CCN(C(=O)C(C)Nc2ccc3c(c2)OCO3)CC1` (configuration not stated), the activation is 3.12% (inactive). Also, the activation under setting [1] was 1.09%.

For the molecule `COc1ccc2cc(C3CN(C(=O)c4ccc[nH]4)CCO3)ccc2c1` (configuration not stated), the activation is -5.79% (inactive). Also, the activation under setting [1] was -7.4%.

`O=C1OCCN1Cc1nc(CCc2ccccc2)nn1-c1ccccn1`: the activation is -2.22% (inactive). Under setting [1], the activation was -8.03%.

As for `Nc1c(Oc2ccccc2)cc(Nc2ccccc2)c2c1C(=O)c1ccccc1C2=O`, the activation was -6.94% (inactive). Further, under setting [1], the activation was -5.96%.

Regarding `N#CCc1nc2ncc(Br)cc2[nH]1`, the activation is -4.5% (inactive). Under setting [1], the activation is -5.31%.

Consider `O=c1oc2c(CN3CC4CC(C3)c3cccc(=O)n3C4)c(O)ccc2cc1-c1nc2ccccc2s1` (configuration not stated), for which the activation is 303% (active). Further, the activation under setting [1] worked out at 372%.

`N#Cc1cc(Cl)c(Cl)cc1C#N`: the activation is 9.21% (inactive). In addition, the activation under setting [1] stood at 8.51%.

Consider `COC(=O)C1Cc2ccccc2CN1Cc1cccc(C(=O)N(C)C)c1` (configuration not stated), for which the activation is 1.77% (inactive). For the same molecule, under setting [1], the activation is -13.5%.

In the case of `CCOc1ccc(C(=O)Nc2sc3c(c2-c2nc4ccccc4s2)CCN(C)C3)cc1`, the activation was 105% (active). Further, the activation under setting [1] was 107%.

Regarding `CON(C)C(=O)c1cccc(CN2CCS(=O)(=O)CC2)c1`, the activation was 7.7% (inactive). The activation under setting [1] is 4.38%.

Consider `CCOC(=O)c1ccc2c(c1)nc(SCc1cccc(C(=O)OC)c1)n2Cc1cccc(F)c1`, for which the activation was -6.01% (inactive). Besides, under setting [1], the activation was -4.5%.

With `CCC1CCCCN1C(=O)CSc1c(C)[nH]c2ccccc12` (configuration not stated), the activation is -1.59% (inactive). In addition, the activation under setting [1] was -2.64%.

For `CCCn1nccc1C(=O)Nc1cc2c(C)cc(=O)oc2cc1C`, the activation is -4.21% (inactive). In addition, under setting [1], the activation was -5.15%.

As to `Cc1csc(=Nc2ccccc2)n1C1CCCC1`, the activation was 1.06% (inactive). The activation under setting [1] is 7.29%.

`O=C(Nc1cc(F)c(N2CCCC2)c(F)c1)C1Cc2ccccc2O1` (configuration not stated): the activation was 2.58% (inactive). Under setting [1], the activation is 0.532%.

Turning to `Cc1ccc(CNc2oc(-c3ccc(S(=O)(=O)N(C)Cc4ccccc4)cc3)nc2C#N)cc1`, the activation was -0.355% (inactive). Besides, under setting [1], the activation stood at 4.09%.

As for `Cc1c(NC(=O)C(C)(C)c2ccccc2)cccc1C(=O)N1CCOCC1`, the activation was 2.93% (inactive). Also, the activation under setting [1] is 1.78%.

Consider `CC1CN(C(=O)NCC(C)N(C)c2ccccc2)CC(C)O1` (configuration not stated), for which the activation was 4.84% (inactive). Moreover, the activation under setting [1] is 1.94%.

For `OCc1ccc(CN2CCC(Oc3ccc(Cl)cc3)CC2)o1`, the activation was 2.49% (inactive). Also, the activation under setting [1] was 0.105%.

For the molecule `O=C1CCC(C(=O)N(Cc2ccc(F)cc2)C2CC2)=NN1c1ccccc1`, the activation was 2.48% (inactive). The activation under setting [1] was 1.4%.

Consider `CCC(CO)[n+]1c(C)cc(C=C2Sc3ccccc3N2CC)cc1C` (configuration not stated), for which the activation is 56.5% (active). The activation under setting [1] worked out at 44.4%.

Turning to `N#CC1C(=N)SC(=N)C(C#N)C1c1ccco1` (configuration not stated), the activation was -5.34% (inactive). Besides, under setting [1], the activation was -2.82%.

For `O=C(O)C1CC2CCCC(C1)C2=O` (configuration not stated), the activation is 2.14% (inactive). Further, under setting [1], the activation was 1.09%.
